# Source: the supplement of paper PMC3484114
# ± gives the standard deviation.
# Tested on: OVCAR-3-derived ovarian cancer stem-like cells (spheroids)
# Assay: cell growth relative to untreated control; higher = more growth (less inhibition)
# Settings: 2.29 µM; 96 h
# Summary of the method: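 Viability of stem-like cells from OVCAR-3 spheroids was assessed with TOX8 resazurin fluorescence at ex 560/em 590 nm. The cells had been trypsin-dissociated, seeded at 50,000 cells/mL in stem cell medium in ultra-low attachment 96-well plates and preincubated 24 h, then treated with compounds at 2.29 uM for 96 h at 37°C, 5% CO2, in 4 replicate wells, with fluorescence read after 4 h. Results were converted to percent growth against untreated wells after blank subtraction and Grubbs outlier removal.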
row,SMILES,cell growth
1,CC(=O)OC1C(O)C(C)OC(OC2C(OC(=O)C3CCC4C(C3)OC3(CC(OC(=O)/C=C/c5ccccc5)C(C)CO3)C43CO3)OC(C)C(O)C2OC(C)=O)C1O (configuration not stated),5.3 ± 3.2%
2,O=C1C=C2C=CC3CC2(O1)C1CCCCN31 (configuration not stated),49.8 ± 9.5%
3,C1COCCN1.S=C(S)N1CCOCC1,63.4 ± 11%
4,NC(=O)OCc1c(O)c2c(c(O)c1COC(N)=O)C(=O)C=CC2=O,95.9 ± 14%
5,COc1cc(C2c3cc4c(cc3C(O)C3COC(=O)C23)OCO4)cc(OC)c1OC (configuration not stated),31 ± 5.3%
6,Cc1cc2c(C(C)C)c(O)c(O)c(C=O)c2c(O)c1-c1c(C)cc2c(C(C)C)c(O)c(O)c(C=O)c2c1O,86 ± 61%
7,C[N+](C)(C)CC1CCCC1=O (configuration not stated),95.5 ± 20%
8,CC(C)C(NC(=O)C(C(C)C)N(C)C)C(=O)N(C)C(C(=O)N1CCCC1C(=O)N1CCCC1C(=O)NCc1ccccc1)C(C)C (configuration not stated),24.5 ± 8.1%
9,CC(=O)O[C@H]1C(=O)[C@@]2(C)[C@H]([C@H](OC(=O)c3ccccc3)[C@]3(O)C[C@H](O)C(C)=C1C3(C)C)[C@]1(OC(C)=O)CO[C@@H]1C[C@@H]2O,123 ± 26%
10,CC[C@](C)(O)C(=O)O[C@H]1C(=O)O[C@@H]2C[C@H]3C(C)=C[C@H](O)[C@@H](O)[C@]3(C)[C@H]3[C@@]4(O)OC[C@]32[C@@H]1[C@@H](C)[C@H]4O,138 ± 54%
11,COC1C(C)OC(OC2CC(C)(O)Cc3cc4c(c(O)c32)C(=O)c2c(O)cc3c(c2C4=O)OC2OC3(C)C(O)C(N(C)C)C2O)C(OC)C1(C)OC (configuration not stated),8.5 ± 3.2%
12,Cc1ccc(N=Nc2c(O)ccc3ccccc23)cc1,74.1 ± 8.8%
13,CO[C@H]1[C@@H](O)[C@@H](C)O[C@H](O[C@H]2[C@H](Oc3cccc4c(O)c5c(=O)oc6ccc(C)c7c(=O)oc(c34)c5c67)O[C@H](C)[C@H](O)[C@@H]2O)[C@@H]1O,67.4 ± 17%
14,Cc1cc(N(CC(C)Br)CC(C)Br)ccc1N=Nc1ccccc1C(=O)O (configuration not stated),64.5 ± 14%
15,CC(C)c1oc(=O)cc2c1[C@@H](O)[C@H]1OC(=O)[C@@]3(C)[C@@H](O)[C@H]4O[C@H]4[C@@]2(C)[C@@H]13,62.6 ± 32%
16,NP(=O)(Oc1c2occc2cc2ccc(=O)oc12)N(CCCl)CCCl (configuration not stated),72.2 ± 18%

row,SMILES,cell growth
1,O=C1N[C@@H]2C(=C[C@H](O)[C@@H](O)[C@H]2O)c2cc3c(cc21)OCO3,31.7 ± 7.1%
2,Oc1cccc2cccnc12,80.4 ± 14%
3,CC[C@@]1(O)C[C@H](OC2CC(N(C)C)C(O)C(C)O2)c2c(O)c3c(c(O)c2[C@H]1OC1CC(N(C)C)C(O)C(C)O1)C(=O)c1cccc(O)c1C3=O (some centres not stated),58.8 ± 56%
4,C[C@@H]1C[C@H]2CC[C@H](O2)[C@H](C)C(=O)O[C@@H](C)C[C@@H]2CC[C@@H](O2)[C@@H](C)C(=O)O[C@H](C)C[C@H]2CC[C@H](O2)[C@H](C)C(=O)O[C@@H](C)C[C@@H]2CC[C@@H](O2)[C@@H](C)C(=O)O1,31.3 ± 6%
5,C=C1C(C)C2C(Cc3ccccc3)NC(=O)C23C(OC(C)=O)/C=C/C(C)(O)CC(C)C/C=C/C3C1O (configuration not stated),90.3 ± 20%
6,Cc1c(N)nc([C@H](CC(N)=O)NC[C@H](N)C(N)=O)nc1C(=O)N[C@H](C(=O)N[C@H](C)[C@@H](O)[C@H](C)C(=O)N[C@H](C(=O)NCCc1nc(-c2nc(C(=O)NCCC[S+](C)C)cs2)cs1)[C@@H](C)O)[C@@H](OC1OC(CO)C(O)C(O)C1OC1OC(CO)C(O)C(OC(N)=O)C1O)c1cnc[nH]1 (some centres not stated),53 ± 10%
7,COC1=C(C)C(=O)C2=C(C1=O)C(CO)N1C(C#N)C3CC4C(C1C2N1CCOC41)N3C (configuration not stated),14.9 ± 4.6%
8,C=Cc1cc(OC)c2c(c1)c(=O)oc1c2cc(OC)c2c(O)ccc(C3OC(C)C(O)C(C)(O)C3O)c21 (configuration not stated),8.6 ± 6%
9,CC[C@@]1(O)C[C@H](O)c2c(O)c3c(c(O)c2[C@H]1C(=O)OC)C(=O)c1cccc(O)c1C3=O,49.5 ± 20%
10,COC(=O)C1C(O)C(C)C(O)C(C)/C=C\C=C(C)C(=O)Nc2c(C)c(OC(C)=O)c3c(c2O)C(=O)C(C)=C2OCOC(=C23)C(C)=CC(C)(O)C(O)C(C)C1O (configuration not stated),84.9 ± 18%
11,C/C1=C\[C@H](C)C[C@H](C)OC(=O)CC(c2ccc(O)cc2)NC(=O)[C@@H](Cc2c(Br)[nH]c3ccccc23)N(C)C(=O)[C@H](C)NC(=O)[C@@H](C)C1 (some centres not stated),25 ± 5.7%
12,[Cl][Cd][Cl],87.6 ± 51%
13,[O-][n+]1ccccc1[S-].[O-][n+]1ccccc1[S-].[Zn+2],95.8 ± 7.8%
14,CC1=CC23C(COC(=O)C24CO4)C(C(=O)O)=CC3C1C.NCc1ccccc1 (configuration not stated),74.5 ± 29%
15,C=C(C)C(=O)OC1CCC2(C)C(CCC3C2CCC2(C)C(c4ccc(=O)oc4)CC4OC432)C1 (configuration not stated),92.2 ± 18%
16,CC1=C(N2CC2)C(=O)C(CO)=C(N2CC2)C1=O,9 ± 3.5%
